PubChem BioAssay (Tox21)
Records with an inconclusive call do not appear. Activity calls are given as the source filed them. Unless noted, calls follow the shape of the dose curve; as a rule, active = well fitted curve in the direction sought with a large enough effect in the repeat runs; inconclusive = weak or mixed curves; inactive = no such curve, though single readings can be large; an effect the other way counts as inactive or inconclusive.

Assays:
[1] = A CellTox Green Cytotoxicity Assay to monitor cytotoxicity in HepG2 cells - 8 hour (AID 1224890); also: nearly all actives have a fitted effect of over 45% in size
Outline: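 HepG2 cells, 600/well, preincubated 5 h with CellTox Green dye, then exposed to Tox21 compounds in DMSO at 37 C for up to 40 h. Dead-cell DNA fluorescence read at the indicated time point.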

[2] = qHTS assay to identify small molecule antagonists of the estrogen receptor alpha (ER-alpha) signaling pathway using the BG1 cell line in the presence of 0.1 nM 17-beta-estradiol - cell viability counter screen (AID 1259241); also: nearly all actives have a fitted effect of over 40% in size
Outline: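 VM7Luc4E2, 4,000 cells/well, phenol red-free medium + 10% charcoal-stripped FBS; 24 hr plating; cpd + 0.1 nM E2 final, 22 hr 37C/5% CO2; CellTiter-Fluor 30 min, fluorescence.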

[3] = qHTS assay to identify small molecule antagonists of the androgen receptor (AR) signaling pathway using the MDA cell line in the presence of 0.5 nM R1881 - cell viability counter screen (AID 1259242); also: nearly all actives have a fitted effect of over 45% in size
Outline: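 MDA-kb2 cells (MMTV-luciferase, AR/GR responsive) were treated with compounds plus 0.5 nM R1881 (final) for 16 hr at 37C, 0% CO2. Viability was then read in the same wells as live-cell protease fluorescence (CellTiter-Fluor, 30 min).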

[4] = qHTS assay to identify small molecule HDAC inhibitors (AID 1259364); also: nearly all actives have a fitted effect of over 45% in size; also: potency is read from the fitted curve at half-maximal effect; as to activity change, negative = inhibition: top concentration of the series differs between compounds
Outline: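 Wild-type HCT-116 cells, plated overnight at 37 C, exposed to compounds 2 hr at 37 C; luminogenic HDAC-Glo substrate then added 30 min at room temperature. Luminescence reports relative endogenous class I/II HDAC activity.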

[5] = qHTS assay to identify small molecule HDAC inhibitors - cell viability counter screen (AID 1259365); also: series mostly up to about 92 µM; nearly all actives have a fitted effect of over 50% in size
Outline: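 Luminescence from CellTiter-Glo, developed 30min at room temperature, reports viability of wild-type HCT-116 cells treated 2hr with compounds at 37 C and 5% CO2 after overnight plating.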

[6] = qHTS assay to identify small molecule agonists of the sonic hedgehog signaling (Shh) pathway - cell viability counter screen (AID 1259366); also: nearly all actives have a fitted effect of over 50% in size
Outline: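 Cytotoxicity counter screen run in the same wells as the Shh reporter assay. NIH/3T3 cells carrying a Gli1 response element–driven luciferase were treated with DMSO-dissolved compounds for 24hr, and live-cell protease activity was measured with CellTiter-Fluor.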

[7] = qHTS assay to identify small molecule antagonists of the sonic hedgehog signaling (Shh) pathway - cell viability counter screen (AID 1259367); also: nearly all actives have a fitted effect of over 55% in size
Outline: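 Cells: 3T3 Gli1-Luc, 2,000/well, 4 hr pre-incubation. Compounds in DMSO, then conditioned medium. Incubation 24 hr, 37C, 5% CO2. CellTiter-Fluor at 23 hr, 1 hr, fluorescence.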

[8] = qHTS assay to identify small molecule agonists of the sonic hedgehog signaling (Shh) pathway (AID 1259368; calls by dose curve;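 also: NIH/3T3-derived 3T3Gli1-Luc cells carrying a stable Gli1-driven firefly luciferase reporter; series mostly up to about 92 µM; nearly all actives have a fitted effect of over 15% in size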)
Outline: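 NIH/3T3-derived 3T3Gli1-Luc cells with stably integrated Gli1-driven firefly luciferase, 2,000 cells/well, compounds added after 4 hr. Incubated 24 hr at 37C, 5% CO2; luminescence read after 30 min with luciferase reagent at room temperature.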

[9] = biological target: Estrogen receptor beta (Homo sapiens) (UniProt Q92731); experiment: qHTS assay to identify small molecule agonists of the estrogen receptor beta (ER-beta) signaling pathway (AID 1259377; active = well fitted activation curve with a large enough effect in the signal ratio in the repeat runs, not every such curve was filed as active; the % refers to the signal ratio)
Estrogen receptor beta (Homo sapiens), sequence (Q92731 whole entry, looked up): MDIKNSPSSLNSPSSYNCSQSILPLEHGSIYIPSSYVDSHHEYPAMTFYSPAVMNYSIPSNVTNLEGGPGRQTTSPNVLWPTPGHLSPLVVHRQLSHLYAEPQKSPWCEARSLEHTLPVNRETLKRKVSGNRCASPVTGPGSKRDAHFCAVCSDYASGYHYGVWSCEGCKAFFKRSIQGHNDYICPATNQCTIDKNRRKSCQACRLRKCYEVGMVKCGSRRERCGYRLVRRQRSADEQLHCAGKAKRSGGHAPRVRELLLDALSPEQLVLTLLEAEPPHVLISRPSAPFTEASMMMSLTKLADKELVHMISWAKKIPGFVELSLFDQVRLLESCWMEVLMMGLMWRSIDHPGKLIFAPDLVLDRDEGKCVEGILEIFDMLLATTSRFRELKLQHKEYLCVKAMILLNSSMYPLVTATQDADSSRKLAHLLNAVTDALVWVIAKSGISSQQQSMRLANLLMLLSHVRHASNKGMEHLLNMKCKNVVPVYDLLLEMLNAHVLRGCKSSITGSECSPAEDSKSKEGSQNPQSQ
Outline: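 HEK293T ER-beta-UAS-bla; 2% charcoal-stripped FBS; cells pre-incubated 6 hr, compound 16 hr, 37C/5% CO2; LiveBLAzer B/G FRET substrate 2 h RT; fluorescence intensity read.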

[10] = qHTS assay to identify small molecule agonists of the androgen receptor (AR) signaling pathway in the presence of an antagonist - cell viability counter screen (AID 1259379);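 also: MDA-kb2 human breast cancer cells carrying an MMTV luciferase reporter; series mostly up to about 92 µM; nearly all actives have a fitted effect of over 25% in size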
Outline: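 MDA-kb2 cells (MMTV-luciferase, AR/GR), 3,000/well, 5 h attachment, then 3.0 µM nilutamide (final) and compounds at 15 concentrations. Viability by CellTiter-Fluor fluorescence after 16 h at 37 °C, 0% CO2, in the reporter wells.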

[11] = qHTS assay to identify small molecule agonists of the estrogen receptor beta (ER-beta) signaling pathway - cell viability counter screen (AID 1259380); also: nearly all actives have a fitted effect of over 30% in size
Outline: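 ER-beta-UAS-bla HEK293T cells in medium with 2% charcoal-stripped FBS, pre-incubated 6 hr, then treated 16 hr at 37C. Cytotoxicity read in the same wells by CellTiter-Glo luminescence after 30 min at room temperature.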

[12] = qHTS assay to identify small molecule antagonists of the estrogen receptor beta (ER-beta) signaling pathway - cell viability counter screen (AID 1259382);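 also: HEK293T cells carrying ER-beta-UAS-bla reporter stimulated with estradiol; series mostly up to about 92 µM; nearly all actives have a fitted effect of over 55% in size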
Outline: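 ER-beta-UAS-bla HEK293T cells in 2% charcoal-stripped FBS medium, treated with compound plus 1 nM 17-beta-estradiol for 16 h at 37C. Viability read by CellTiter-Glo luminescence after 30 min at room temperature in the same wells.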

[13] = qHTS assay to identify small molecule antagonists of the sonic hedgehog signaling (Shh) pathway (AID 1259369; calls by dose curve; also: nearly all actives have a fitted effect of over 45% in size)
Outline: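 NIH/3T3-derived Gli1-Luc reporter cells plated 4 h, dosed with compound, then stimulated with conditioned medium for 24 h at 37 C. Firefly luciferase luminescence read after 30 min with detection reagent at room temperature.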

[14] = qHTS assay to identify small molecule agonists or antagonists of the thyroid stimulating hormone receptor (TSHR) signaling pathway - wild type cell line counter screen (AID 1259384; calls by dose curve)
Outline: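 Counter screen in untransfected Hek293: compounds (15-point titration, triplicate) plus phosphodiesterase inhibitor Ro20-1724 added after 18 h plating; 30 min RT. Intracellular cAMP via competitive d2/cryptate immunoassay, 1 h incubation.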

[15] = biological target: Estrogen receptor beta (Homo sapiens) (UniProt Q92731); experiment: qHTS assay to identify small molecule antagonists of the estrogen receptor beta (ER-beta) signaling pathway (AID 1259378; active = well fitted inhibition curve with a large enough effect in the signal ratio in the repeat runs, not every such curve was filed as active; the % refers to the signal ratio)
Outline: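 Antagonist mode: compounds added to beta-lactamase reporter HEK293T ER-beta-UAS cells stimulated with E2 (1nM final), 16 hr at 37C. LiveBLAzer B/G FRET substrate, 2 hours room temperature, fluorescence read-out.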

[16] = biological target: Estrogen receptor (Homo sapiens) (UniProt P03372); experiment: qHTS assay to identify small molecule antagonists of the estrogen receptor alpha (ER-alpha) signaling pathway using the BG1 cell line in the presence of 0.1 nM 17-beta-estradiol (AID 1259244); also: nearly all actives have a fitted effect of over 50% in size
Estrogen receptor (Homo sapiens), sequence (P03372 whole entry, looked up): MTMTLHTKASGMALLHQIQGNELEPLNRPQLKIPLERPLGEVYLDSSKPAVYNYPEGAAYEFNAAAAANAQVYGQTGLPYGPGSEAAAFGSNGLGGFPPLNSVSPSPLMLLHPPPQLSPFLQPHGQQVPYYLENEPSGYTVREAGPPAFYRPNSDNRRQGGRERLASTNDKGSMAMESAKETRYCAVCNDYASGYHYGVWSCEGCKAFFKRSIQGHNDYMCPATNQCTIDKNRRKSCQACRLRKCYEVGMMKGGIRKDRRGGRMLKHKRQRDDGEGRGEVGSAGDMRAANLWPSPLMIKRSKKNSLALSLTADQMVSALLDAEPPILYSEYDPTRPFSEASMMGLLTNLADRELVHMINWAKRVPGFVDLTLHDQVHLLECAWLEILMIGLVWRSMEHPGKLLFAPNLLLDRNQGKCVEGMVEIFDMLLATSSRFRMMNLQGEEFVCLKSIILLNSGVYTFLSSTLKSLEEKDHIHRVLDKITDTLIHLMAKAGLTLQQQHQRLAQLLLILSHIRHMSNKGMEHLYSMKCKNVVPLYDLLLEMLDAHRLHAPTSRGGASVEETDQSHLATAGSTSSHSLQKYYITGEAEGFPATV
Outline: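 VM7Luc4E2 cells (endogenous full-length ER-alpha, 4×ERE-luciferase), kept 5 days in phenol red-free, charcoal-stripped FBS medium; 4,000 cells/well. Compounds added with 0.1 nM (final) 17beta-estradiol, 22 hr at 37C; luminescence read with ONE-Glo after 30 min.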

[17] = qHTS assay to identify small molecule phospholipidosis (PLD) inducers (AID 1259344; active = well fitted curve in the direction sought with a large enough effect; an effect the other way counts as inactive or inconclusive)
Outline: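 Phospholipidosis is scored by imaging LipidTOX-stained pits in HepG2 cells exposed to compound for 24 h at 37 C; pit counts and integrated intensities per well and per cell serve as outputs.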

[18] = biological target: Estrogen receptor (Homo sapiens) (UniProt P03372); experiment: qHTS assay to identify small molecule agonists of the estrogen receptor alpha (ER-alpha) signaling pathway in the presence of an antagonist (AID 1259383; calls by dose curve; also: top concentration of the series differs between compounds; nearly all actives have a fitted effect of over 15% in size)
Outline: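 VM7Luc4E2 cells express endogenous full-length ER-alpha with an ERE-luciferase reporter and were hormone-deprived for 5 days. Compounds at 15 concentrations were added with 10.0nM ICI-182,780 for 22hr at 37C. Luminescence was read with ONE-Glo.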
% is scaled to controls: 0 for no effect and ±100 for the full control effect.

FC(F)(F)C(F)(F)C(F)(F)C(F)(F)C(F)(F)C(F)(F)C(F)(F)C(F)(F)C(F)(F)C(F)(F)F
inactive: cytotoxicity increase [1] -4.05% [at 6.97 µM] | activity change, negative = cytotoxicity [2] -0.635% [at 8.39 µM] | viability change, negative = cytotoxic [3] -3% [at 8.39 µM] | activity change, negative = inhibition [4] -3.49% [at 8.39 µM] | activity change, negative = cytotoxicity [5] 4.94% [at 8.39 µM] | viability change, negative = cytotoxic [6] 2.95% [at 8.39 µM] | viability change, negative = cytotoxic [7] 4.53% [at 8.39 µM] | activity change [8] -0.701% [at 8.39 µM, stronger effect = higher value] | activation [9] -4.79% [at 8.39 µM] | activity change, negative = cytotoxicity [10] 1.46% [at 8.39 µM] | activity change, negative = cytotoxicity [11] -0.929% [at 8.39 µM] | activity change, negative = cytotoxicity [12] -4.55% [at 8.39 µM]

C=CC(=O)OCCCCCC
inactive: Potency [1] | outcome [2] | outcome [3] | Potency [4] | outcome [5] | Potency [6] | outcome [7] | Potency [8] | Potency [13] | Potency [10] | Potency [11] | Potency [12] | outcome [14]

CCC(=O)c1cccc(Cl)c1
inactive: Potency [1] | outcome [2] | outcome [3] | Potency [4] | outcome [5] | Potency [6] | outcome [7] | Potency [8] | Potency [13] | Potency [10] | Potency [11] | Potency [12] | outcome [14]

Cc1ccccc1C(=O)O
active: Potency [4] 30.1 µM
inactive: Potency [1] | outcome [2] | outcome [3] | outcome [5] | Potency [6] | Potency [8] | Potency [13] | outcome [9] | Potency [15] | Potency [10] | Potency [11] | Potency [12]

CC1=CC(=O)CCC1
inactive: Potency [1] | outcome [2] | outcome [3] | Potency [4] | outcome [5] | Potency [6] | outcome [7] | Potency [8] | outcome [9] | Potency [15] | Potency [10] | Potency [11] | Potency [12] | outcome [14]

CCC(C)OC(=O)N1CCCCC1CCO (stereo unspecified)
inactive: Potency [1] | outcome [2] | outcome [3] | Potency [4] | outcome [5] | Potency [6] | outcome [7] | Potency [8] | Potency [13] | outcome [9] | Potency [10] | Potency [11] | Potency [12] | outcome [14]

CC(C)[C@H](N)C(=O)OCCOCn1cnc2c(=O)[nH]c(N)nc21
inactive: Potency [1] | outcome [3] | outcome [16] | Potency [17] | Potency [4] | outcome [5] | Potency [6] | outcome [7] | Potency [8] | Potency [13] | outcome [9] | Potency [10] | Potency [11] | Potency [12] | Potency [18] | outcome [14]

OC1OC[C@@H](O)[C@H](O)[C@H]1O (stereo partly specified)
inactive: Potency [1] | outcome [2] | outcome [3] | Potency [4] | outcome [5] | Potency [6] | outcome [7] | Potency [8] | Potency [13] | Potency [15] | Potency [10] | Potency [11] | Potency [12]

CCCCC=O
inactive: Potency [1] | outcome [2] | outcome [3] | Potency [4] | outcome [5] | Potency [6] | outcome [7] | Potency [8] | Potency [13] | Potency [10] | Potency [11] | Potency [12] | outcome [14]
